The nature of assay [1]: inhibitors of TNFa-induced NFkB p65 translocation, primary screen, imaging, HUVEC, MLSMR starter and 10KST1 sets (AID 438;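 active = inhibition above 20% together with a positive visual image hit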;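 note: compound added about 3h40 before a 20 min TNFalpha stimulation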;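 for inhibition: signal is the nuclear over cytoplasmic p65 intensity ratio per well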). The following applies: HUVEC TNFa-induced p65 nuclear translocation; cell count: measured here: nuclei count (cytotoxicity indicator), at 2.08 µM; inhibition: at 2 µM, stronger effect = higher value, 0% TNFa-plus-vehicle, 100% no-TNFa wells.
Assay [2] is described as follows: inhibitors of mutant huntingtin aggregation, primary screen, imaging, exon1htt(103Q)mCFP cells, high-content imaging (AID 483;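 active = visual image review flags a hit and inhibition of aggregation exceeds 20%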;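 note: compound exposure lasted 3 days before fixation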;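 for nuclei count: percent of the per-plate median nuclei count of sample wells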). The following applies: exon1htt(103Q)mCFP cell line, aggregate imaging, at 2 µM; inhibition of aggregation: stronger effect = higher value; nuclei count: measured here: cell count, toxicity.
The nature of assay [3]: inhibitors of E-selectin induction by TNFa, primary screen, imaging, HUVEC, immunofluorescence, MLSMR starter and 10KST1 sets (AID 487).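 For inhibition: signal is fraction of cell area covered by stained E-selectin grains.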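 For nuclei count: 100% = median nuclei count of all wells on the same plate.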 The following applies: HUVEC TNFalpha-induced E-selectin immunofluorescence imaging, at 2 µM; inhibition: stronger effect = higher value; nuclei count: measured here: cell number, toxicity.
Assay [4] has as its target Voltage-gated potassium channel subunit beta-2 (Rattus norvegicus) (UniProt P62483). Briefly: KvBeta enzyme negative modulators, primary screen, biochemical, NADPH fluorescence (AID 622;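 active = fluorescence slope higher than the sample average by over 3 SD, cut at about -0.22 in these data, passing the limit was not always enough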;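 note: slope of raw intensity against log time taken from 70 to 1610 s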). The note with it: recombinant KvBeta, 4-cyanobenzaldehyde reduction, at 10 µM, stronger effect = higher value.
The target is the same in assay [5]. Briefly: KvBeta positive modulators, primary screen, biochemical, NADPH fluorescence (AID 623;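 active = NADPH fluorescence slope more negative than the mean of all samples by about 3 SD, 99.7% confidence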;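 note: fluorescence intensity change per second fitted from 20 to 320 s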). The note with it: Recombinant KvBeta, NADPH fluorescence decrease slope, 10 min; at 10 µM; stronger effect = lower value.
In assay [6] the target is Alpha-2C adrenergic receptor (Homo sapiens) (UniProt P18825). Briefly: modulators of alpha2C/GIRK thallium flux, primary screen, cell-based, HEK293 alpha2C/GIRK1/2 (AID 624;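 active = fluorescence slope after compound addition differing from the mean of all screened samples at 99.7% confidence, in either direction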;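 note: slope of fluorescence ratio to pre-addition baseline per second over 15 to 24 s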). The following applies: thallium flux BTC fluorescence, at 10 µM, actives lie on both sides.
Alpha-2C adrenergic receptor (Homo sapiens), sequence (P18825 whole entry, looked up): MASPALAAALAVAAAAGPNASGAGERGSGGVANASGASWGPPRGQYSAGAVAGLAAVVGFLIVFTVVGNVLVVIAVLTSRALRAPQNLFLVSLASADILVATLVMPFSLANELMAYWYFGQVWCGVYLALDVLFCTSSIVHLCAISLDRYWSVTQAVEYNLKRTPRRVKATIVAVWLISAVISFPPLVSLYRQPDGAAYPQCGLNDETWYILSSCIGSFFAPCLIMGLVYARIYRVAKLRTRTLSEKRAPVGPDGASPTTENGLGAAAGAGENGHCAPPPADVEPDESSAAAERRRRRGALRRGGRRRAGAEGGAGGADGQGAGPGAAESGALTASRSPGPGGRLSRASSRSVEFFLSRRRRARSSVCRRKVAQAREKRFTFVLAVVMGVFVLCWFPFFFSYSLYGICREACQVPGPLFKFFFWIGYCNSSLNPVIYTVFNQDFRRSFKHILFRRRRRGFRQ
The nature of assay [7]: inhibitors of Sendai virus-induced IRF3 signaling, primary screen, TLR/RLR signaling modifier project, cell-based, Sendai virus stimulus, luciferase, 10K MLSCN set (AID 602276;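 active = inhibition at or above 50% at 10 µM; inactive = inhibition below 50%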;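 note: firefly luciferase from ISG56 promoter only with Renilla not read in this screen; 0% = Sendai virus plus DMSO and 100% = medium plus DMSO without virus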). The note with it: HEK293 RL24 IRF3 luciferase reporter, at 10 µM, stronger effect = higher value. For orientation: Reporter assays use an easily measured gene product as a stand-in for the process of interest.

A short description of assay [8]: inhibitors of poly I:C-induced TLR3 signaling, primary screen, cell-based, poly I:C stimulus, luciferase, 10K MLSCN set (AID 602277;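 active = inhibition of the reporter signal at or above 50%; inactive = inhibition below 50%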). The note with it: HEK293-TLR3 RL24 IRF3 luciferase reporter, at 10 µM, stronger effect = higher value.

Active and inactive are the calls of the source.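 Rule for the calls, unless noted: active = visually confirmed hit in the image check and inhibition above 20%; inconclusive = visually confirmed hit but inhibition not above 20%; inactive = no visual hit in the image check.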

By inhibition is commonly meant the change of the read-out against control, counted positive when it falls.

Voltage-gated potassium channel subunit beta-2 (Rattus norvegicus), sequence (P62483 whole entry, looked up): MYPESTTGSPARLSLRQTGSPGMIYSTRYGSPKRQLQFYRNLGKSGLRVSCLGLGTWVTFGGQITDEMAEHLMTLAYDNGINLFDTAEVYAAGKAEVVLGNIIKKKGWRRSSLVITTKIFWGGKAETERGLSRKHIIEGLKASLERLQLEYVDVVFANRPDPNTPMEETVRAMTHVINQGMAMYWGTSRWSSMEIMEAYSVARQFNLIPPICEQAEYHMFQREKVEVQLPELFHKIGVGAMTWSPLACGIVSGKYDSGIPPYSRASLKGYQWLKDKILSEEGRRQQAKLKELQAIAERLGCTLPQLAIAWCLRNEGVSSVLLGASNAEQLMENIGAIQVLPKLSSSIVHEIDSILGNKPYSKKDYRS

With `O=C(c1sc2ccccc2c1Cl)N(Cc1cccs1)C1CCS(=O)(=O)C1` (centres undefined), the cell count in assay [1] stood at 677. The inhibition was 4.4% (inactive) in assay [1], 10.4% (inactive) in assay [3], 10.4% (inactive) in assay [7] and 32.5% (inactive) in assay [8]. Further, in assay [2], the inhibition of aggregation is 17.9% (inactive). For the same molecule, the nuclei count in assay [2] came to 90.3%; in assay [3], 108%. Further, the fluorescence slope in assay [4] was -0.579 (inactive). Further, the NADPH fluorescence slope in assay [5] was -2.7e-05 (inactive). For the same molecule, in assay [6], the slope is 0.00741 (inactive).

As for `CCc1nccn1S(=O)(=O)c1ccc(C)c(C)c1`, the cell count in assay [1] was found to be 603. Moreover, the inhibition in assay [1] is -11.5% (inactive); in assay [3], -33% (inactive); in assay [7], 7.1% (inactive); in assay [8] it was 12.9% (inactive). Also, the inhibition of aggregation in assay [2] is 7% (inactive). The nuclei count in assay [2] came out at 94%; in assay [3], 117%. Moreover, the fluorescence slope in assay [4] is -0.618 (inactive). Further, in assay [5], the NADPH fluorescence slope is -5.2e-05 (inactive). Moreover, in assay [6], the slope was 0.00545 (inactive).

As for `CC1=C(C(=O)OC(C)C)C(c2cccc(F)c2)n2ncnc2N1` (centres undefined), the cell count in assay [1] came to 752. Also, the inhibition in assay [1] is 0% (inactive); in assay [3], -76.3% (inactive); in assay [7] it was -7.13% (inactive); in assay [8], 22.1% (inactive). The inhibition of aggregation in assay [2] was 19% (inactive). The nuclei count amounted to 95.5% in assay [2] and 114% in assay [3]. Also, the fluorescence slope in assay [4] is -0.6 (inactive). Moreover, the NADPH fluorescence slope in assay [5] is 1.6e-05 (inactive). In addition, the slope in assay [6] is 0.00586 (inactive).

For the molecule `CC1CC(C)CN(CC(=O)Nc2ccc(S(N)(=O)=O)cc2)C1` (centres undefined), the cell count in assay [1] was 368. The inhibition was 1.4% (inactive) in assay [1], 30.9% (inactive) in assay [3], 7.84% (inactive) in assay [7] and 12.5% (inactive) in assay [8]. For the same molecule, the inhibition of aggregation in assay [2] was -27.5% (inactive). Besides, the nuclei count in assay [2] is 113%; in assay [3], 96.7%. Moreover, the fluorescence slope in assay [4] was -0.517 (inactive). For the same molecule, in assay [5], the NADPH fluorescence slope is -3e-05 (inactive). Further, in assay [6], the slope is 0.00537 (inactive).

Regarding `CCOC(=O)C1C(=O)N(C(=O)c2ccc(OC)cc2)CC1c1ccccc1` (centres undefined), the cell count in assay [1] came to 423. Further, the inhibition in assay [1] is -7.6% (inactive); in assay [3], -39.2% (inactive); in assay [7] it was 12.3% (inactive); in assay [8] it was 22.3% (inactive). In addition, the inhibition of aggregation in assay [2] is -7.4% (inactive). Further, the nuclei count was found to be 99% in assay [2] and 128% in assay [3]. The fluorescence slope in assay [4] was -0.384 (inactive). In assay [5], the NADPH fluorescence slope is -0.000151 (inactive). Further, in assay [6], the slope is 0.00629 (inactive).

Regarding `CCOC(=O)NC(=O)CSc1nnnn1-c1ccc(Cl)cc1`, the cell count in assay [1] was found to be 394. Besides, the inhibition was 10% (inactive) in assay [1], -90.3% (inactive) in assay [3], 4.73% (inactive) in assay [7] and 15.2% (inactive) in assay [8]. Moreover, the inhibition of aggregation in assay [2] is 2.2% (inactive). Further, the nuclei count in assay [2] is 83.5%; in assay [3], 110%. Further, the fluorescence slope in assay [4] is -0.297 (inactive). Besides, in assay [5], the NADPH fluorescence slope was 4.2e-05 (inactive). In addition, the slope in assay [6] was 0.00637 (inactive).

Regarding `Cn1c(=O)cc(OCC(=O)NCCCN2CCN(Cc3ccccc3)CC2)c2ccccc21`, the cell count in assay [1] came out at 505. Besides, the inhibition in assay [1] was -6.9% (inactive); in assay [3], -124% (inactive); in assay [7], -11.8% (inactive); in assay [8], 31.2% (inactive). Moreover, in assay [2], the inhibition of aggregation is 4.5% (inactive). Besides, the figures for the nuclei count in assay [2] and in assay [3] were 86.8% and 135%, respectively. The fluorescence slope in assay [4] is -0.556 (inactive). For the same molecule, in assay [5], the NADPH fluorescence slope was 2.6e-05 (inactive). In addition, in assay [6], the slope is 0.00749 (inactive).

Take `CON(C)c1nc(Oc2ccc(=O)[nH]n2)nc(N(C)C)n1`: in assay [1], the cell count was 678. Also, the inhibition in assay [1] is -6.2% (inactive); in assay [3], -48.5% (inactive); in assay [7], 16.3% (inactive); in assay [8], 19.3% (inactive). In addition, in assay [2], the inhibition of aggregation is -9.5% (inactive). Further, the nuclei count was 85.9% in assay [2] and 101% in assay [3]. Further, in assay [4], the fluorescence slope was -0.351 (inactive). The NADPH fluorescence slope in assay [5] is 1.4e-05 (inactive). Also, in assay [6], the slope was 0.00477 (inactive).

On to `Cc1nc2nc(-c3cccnc3)nn2c(C)c1Cl`, for which, in assay [1], the cell count turned out to be 689. Further, the inhibition is -13.8% (inactive) in assay [1], -32.8% (inactive) in assay [3], -17.9% (inactive) in assay [7] and -15.3% (inactive) in assay [8]. Also, in assay [2], the inhibition of aggregation was -5.4% (inactive). Further, the nuclei count in assay [2] was 81.3%; in assay [3], 107%. For the same molecule, the fluorescence slope in assay [4] was -0.333 (inactive). Moreover, the NADPH fluorescence slope in assay [5] was -3.7e-05 (inactive). Also, the slope in assay [6] is 0.00559 (inactive).

Consider `O=C(NCc1cccs1)C(Cc1ccccc1)n1cccc1` (centres undefined), for which the cell count in assay [1] came out at 602. Also, the inhibition in assay [1] is -6.3% (inactive); in assay [3] it was -25.8% (inactive); in assay [7] it was 1.52% (inactive); in assay [8] it was 26.2% (inactive). Moreover, the inhibition of aggregation in assay [2] is 6.2% (inactive). The nuclei count came out at 95.4% in assay [2] and 115% in assay [3]. For the same molecule, in assay [4], the fluorescence slope is -0.614 (inactive). Besides, the NADPH fluorescence slope in assay [5] was -5.2e-05 (inactive). For the same molecule, the slope in assay [6] was 0.00634 (inactive).

For `O=C(CN(Cc1ccco1)C(=O)c1cc(=O)[nH]c2ccccc12)Nc1ccccc1Br`, the cell count in assay [1] was found to be 498. The inhibition in assay [1] was -22.4% (inactive); in assay [3], 10.6% (inactive); in assay [7], 16% (inactive); in assay [8], 16.8% (inactive). The inhibition of aggregation in assay [2] was 11.6% (inactive). Besides, the results for the nuclei count in assay [2] and in assay [3] were 103% and 105%, respectively. In assay [4], the fluorescence slope was -0.58 (inactive). Also, the NADPH fluorescence slope in assay [5] was -4.1e-05 (inactive). Also, the slope in assay [6] was 0.00457 (inactive).

As to `COCCNC(=O)C(c1cccs1)N(C(=O)Cn1nnc2ccccc21)c1ccccc1` (centres undefined), the cell count in assay [1] was 385. Besides, the inhibition in assay [1] is 5.9% (inactive); in assay [3], 24.6% (inactive); in assay [7], 10.7% (inactive); in assay [8], 6.48% (inactive). Moreover, the inhibition of aggregation in assay [2] is 0.7% (inactive). Further, the nuclei count in assay [2] came out at 98.9%; in assay [3], 93.8%. Also, the fluorescence slope in assay [4] is -0.506 (inactive). Also, the NADPH fluorescence slope in assay [5] is -1.1e-05 (inactive). Further, in assay [6], the slope is 0.00629 (inactive).

Regarding `COc1ccc(NC(C)=O)cc1NC(=O)CN1CCN(c2ccccn2)CC1`, in assay [1], the cell count was determined as 573. Further, the inhibition in assay [1] is -7% (inactive); in assay [3], -35.2% (inactive); in assay [7], -3.99% (inactive); in assay [8], 0.164% (inactive). In addition, the inhibition of aggregation in assay [2] was -1.2% (inactive). Moreover, the values for the nuclei count in assay [2] and in assay [3] were 104% and 74.8%, respectively. Further, the fluorescence slope in assay [4] is -0.526 (inactive). Also, in assay [5], the NADPH fluorescence slope is -1.4e-05 (inactive). In assay [6], the slope is 0.00596 (inactive).

`CCN1CCN(c2nc3c(c(=O)n(C)c(=O)n3C)n2CCSc2ncccn2)CC1`: in assay [1], the cell count came out at 295. For the same molecule, the inhibition in assay [1] is -0.5% (inactive); in assay [3], -130% (inactive); in assay [7] it was 0.292% (inactive); in assay [8], 13% (inactive). Besides, the inhibition of aggregation in assay [2] was -7.5% (inactive). The nuclei count in assay [2] was found to be 97.8%; in assay [3] it was 116%. For the same molecule, the fluorescence slope in assay [4] was -0.506 (inactive). The NADPH fluorescence slope in assay [5] was -9.3e-06 (inactive). For the same molecule, the slope in assay [6] was 0.00522 (inactive).

The record behind these values is PubChem BioAssay.
